Counter-ions that a name gives are not always drawn.
Assays:
Experiment in all cases: cell proliferation relative to vehicle (% of vehicle); higher = less growth inhibition
Details in all cases: 72 h
[1] = test system: U2932 TK216-resistant clone 2
In short: (§1)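 A targeted inhibitor library of 348 compounds was tested on the ABC-DLBCL line U2932, both parental and two clones made resistant to an ETS-targeting agent by repeated exposure over almost a year. Cells were grown at 37°C and 5% CO2 in medium with 10% FBS, then treated at 500 nM or 50 nM for 72 h. MTT was added for 4 h, stopped with 25% SDS, and absorbance was read on a Cytation 3. Proliferation is reported as percent of proliferating cells relative to vehicle (DMSO).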

[2] = test system: U2932 TK216-resistant clone 3
In short: as §1

[3] = test system: U2932 parental
In short: as §1

Compound | cell proliferation ([1]; 50 nM) | cell proliferation ([1]; 500 nM) | cell proliferation ([2]; 50 nM) | cell proliferation ([2]; 500 nM) | cell proliferation ([3]; 50 nM) | cell proliferation ([3]; 500 nM)
Oc1ccc(Nc2nc(-c3ccc(Cl)cc3)cs2)cc1 | 109 | 94.9 | 111 | 103 | 97 | 95.5
Cc1cc(Nc2cc(N3CCN(C)CC3)nc(/C=C/c3ccccc3)n2)n[nH]1 [ENMD-2076 L-(+)-Tartaric acid] | 101 | 61.9 | 105 | 57.2 | 99 | 47.6
O=C1c2c(O)ccc(O)c2C(=O)c2c(NCCNCCO)ccc(NCCNCCO)c21 [Mitoxantrone] | 12 | 5.19 | 16 | 15 | 18.8 | 8.11
CCO[C@@H]1OC(=O)C[C@@H]1NC(=O)[C@@H]1CCCN1C(=O)[C@@H](NC(=O)c1ccc(N)c(Cl)c1)C(C)(C)C | 105 | 105 | 101 | 102 | 95.4 | 98.2
O=C(/C=C/c1ccc2ccccc2n1)c1ccncc1 | 99.7 | 83.1 | 102 | 88.3 | 98.2 | 89.1
CCCNC(=O)c1cn2ncnc(Nc3cc(C(=O)NC4CC4)ccc3C)c2c1C | 104 | 98.2 | 105 | 103 | 103 | 98.7
Cc1nc(N)sc1-c1ccnc(Nc2ccc(N3CCOCC3)cc2)n1 | 91.2 | 103 | 99.5 | 103 | 103 | 95.8
C[C@@H]1CN(CC(=O)Nc2ccc3c(c2)Cc2cccc(-c4cc(=O)cc(N5CCOCC5)o4)c2S3)C[C@H](C)O1 | 102 | 101 | 103 | 97 | 105 | 111
CO[C@@H](C(=O)N1Cc2[nH]nc(NC(=O)c3ccc(N4CCN(C)CC4)cc3)c2C1)c1ccccc1 | 97.2 | 84 | 77.8 | 71.7 | 71.8 | 69.5
O=c1cc(N2CCOCC2)oc2c(-c3ccccc3)cccc12 | 110 | 102 | 100 | 97.3 | 105 | 105
CCOC(=O)c1[nH]c2cc(Cl)ccc2c1C(C(=O)NC(C)(C)C)N(C=O)Cc1ccc(Cl)cc1 (stereo not given) | 106 | 92.2 | 103 | 95.6 | 97.7 | 93.4
Nc1ccn([C@@H]2O[C@H](CO)[C@@H](O)C2(F)F)c(=O)n1 [Gemcitabine] | 15.3 | 14.9 | 20.1 | 19.1 | 12.5 | 14.6
COc1cc2ncnc(Oc3ccc(CC(=O)Nc4cnn(C(C)C)c4)cc3)c2cc1OC | 100 | 104 | 104 | 98.5 | 97.7 | 95.7
CCN(CC)CCNC(=O)c1ccc(N)cc1 [Procainamide HCl] |  |  |  |  | 93.9 | 95.9
S=C(NCc1ccc2c(c1)OCO2)N1CCN(c2ncnc3c2oc2ccccc23)CC1 [Amuvatinib (MP-470)] | 102 | 109 | 107 | 104 | 100 | 101
C[C@H]1c2cccc(O)c2C(=O)C2=C(O)[C@]3(O)C(=O)C(C(N)=O)=C(O)[C@@H](N(C)C)[C@@H]3[C@@H](O)[C@@H]21 [Doxycycline Hyclate] | 104 | 105 | 102 | 102 | 106 | 105
Cc1ccc(NC(=O)c2ccc(CN3CCN(C)CC3)cc2)cc1Nc1nc(-c2cccnc2)cs1 [Masitinib (AB1010)] | 95.6 | 83.5 | 100 | 86.2 | 92.5 | 92.7
C=CC(=O)N1CCC[C@@H](n2nc(-c3ccc(Oc4ccccc4)cc3)c3c(N)ncnc32)C1 |  |  |  |  | 76 | 70.9
CS(=O)(=O)N1CCN(Cc2cc3nc(-c4cccc5[nH]ncc45)nc(N4CCOCC4)c3s2)CC1 |  |  |  |  | 85.4 | 49.1

Compound | cell proliferation ([1]; 50 nM) | cell proliferation ([1]; 500 nM) | cell proliferation ([2]; 50 nM) | cell proliferation ([2]; 500 nM) | cell proliferation ([3]; 50 nM) | cell proliferation ([3]; 500 nM)
COc1cc(Nc2nc3ccccc3nc2NS(=O)(=O)c2ccc(NC(=O)c3ccc(C)c(OC)c3)cc2)cc(OC)c1 | 98.5 | 106 | 104 | 103 | 105 | 104
COc1cc(F)c(F)c(Nc2ccc(I)cc2F)c1NS(=O)(=O)C1(C[C@H](O)CO)CC1 [Refametinib (RDEA119, Bay 86-9766)] | 104 | 92.6 | 105 | 97.1 | 92.8 | 96.2
Cc1c(NC(=O)OC[C@@H]2COCCN2)cn2ncnc(Nc3ccc4c(cnn4Cc4cccc(F)c4)c3)c12 | 100 | 80.4 | 98.1 | 71.9 | 97.2 | 81.6
O=c1oc2c(O)c(O)cc3c(=O)oc4c(O)c(O)cc1c4c23 [Ellagic acid] | 99 | 110 | 106 | 107 | 101 | 100
O=C(Nc1c[nH]nc1-c1nc2ccc(CN3CCOCC3)cc2[nH]1)NC1CC1 | 90.5 | 67.5 | 75.8 | 60.1 | 69.3 | 54.2
O=C(Nc1cccc(Nc2ncc(Br)c(NCCc3cnc[nH]3)n2)c1)N1CCCC1 | 95.7 | 87 | 103 | 77 | 99.6 | 68.1
CC(C)(C(=O)NCC(F)(F)C(F)(F)F)C(=O)N[C@@H]1C(=O)Nc2ccccc2-c2ccccc21 | 105 | 109 | 105 | 100 | 98.7 | 86.5
COC(=O)c1ccc2c(c1)NC(=O)/C2=C(\Nc1ccc(N(C)C(=O)CN2CCN(C)CC2)cc1)c1ccccc1 [Nintedanib (BIBF 1120)] | 105 | 94.8 | 93.4 | 81.7 | 102 | 96.6
CN1CCN(c2ccc3nc(-c4c(N)c5c(F)cccc5[nH]c4=O)[nH]c3c2)CC1 [Dovitinib (TKI-258, CHIR-258)] | 103 | 83.9 | 95.7 | 83.3 | 95.1 | 96.9
CO[C@H]1C[C@@H]2CC[C@@H](C)[C@@](O)(O2)C(=O)C(=O)N2CCCC[C@H]2C(=O)O[C@H]([C@H](C)C[C@@H]2CC[C@@H](OC(=O)C(C)(CO)CO)[C@H](OC)C2)CC(=O)[C@H](C)/C=C(\C)[C@@H](O)[C@@H](OC)C(=O)[C@H](C)C[C@H](C)/C=C/C=C/C=C/1C | 68.3 | 64.8 | 65 | 65.1 | 59.6 | 58.9
NC(=O)c1ccc(I)c([N+](=O)[O-])c1 [Iniparib (BSI-201)] | 107 | 98.2 | 105 | 103 | 97 | 102
CNC(=O)c1cccc(-c2ccc3c(N4CCOC[C@@H]4C)nc(N4CCOC[C@@H]4C)nc3n2)c1 | 102 | 52.9 | 93.8 | 55.6 | 91.7 | 46.4
Cn1c(Nc2ccc(C(F)(F)F)cc2)nc2cc(Oc3ccnc(-c4ncc(C(F)(F)F)[nH]4)c3)ccc21 | 96.1 | 80.7 | 98.8 | 96.7 | 95.6 | 88
C[C@]12C=CC(=O)C=C1CC[C@@H]1[C@@H]2C(=O)C[C@@]2(C)[C@H]1CC[C@]2(O)C(=O)CO [Prednisone] | 95.3 | 94.8 | 105 | 102 | 97.3 | 100
CCOC(=O)C1=C(N)Oc2ccc(Br)cc2C1C(C#N)C(=O)OCC (stereo not given) | 103 | 95.7 | 109 | 100 | 98.4 | 97.6
COc1cc2c(Oc3ccc4[nH]c(C)cc4c3F)ncnc2cc1OCCCN1CCCC1 [Cediranib (AZD2171)] | 105 | 92.6 | 99.8 | 83 | 96.7 | 90.4
CCc1nc(-c2cccc(C)c2)c(-c2ccnc(NC(=O)c3ccccc3)c2)s1 | 103 | 97.7 | 98.4 | 103 | 104 | 101
COc1ccccc1OCC(O)CN1CCN(CC(=O)Nc2c(C)cccc2C)CC1 (stereo not given) [Ranolazine] | 97.6 | 91.3 | 95 | 101 | 106 | 99.1

Reference: the supplement of paper PMC13172266
